TDP1 cell CPT = qHTS for Inhibitors of human tyrosyl-DNA phosphodiesterase 1 (TDP1): qHTS in cells in presence of CPT. chicken DT40 Tdp1-/-;hTDP1 cells + 20 nM CPT, ATP luminescence, 48 h. Potency, µM (doses to about 46.2 µM), actives largely listed as inhibitors. 420,000 compounds, 12% hits. AID 686979, 2013; further: nearly all actives have a fitted effect of over 55% in size
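Cell growth measured by CellTiter-Glo luminescence after a minimum 48 h, 37 C compound exposure with 20 nM CPT in Tdp1-knockout DT40 cells stably expressing hTDP1, seeded 400/well; qHTS titration format.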
IL-1B inflam inh = qHTS for Inhibitors of Inflammasome Signaling: IL-1-beta AlphaLISA Primary Screen; THP-1 LPS/ATP IL-1B secretion, AlphaLISA, 16 h; active compounds read low; activity change, % at 57.5 µM; 360,000 compounds, 4.7% hits; AID 743279, 2014; in the data active means activity change below about -50%; inconclusive means mostly about -30% to -49%
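THP-1 cells pretreated 1 hr with compounds (up to 57.5 uM final), then stimulated with LPS (250 ng/mL final) plus ATP (1.25 mM final); secreted IL-1B measured by AlphaLISA after 16 hr, decreased signal indicating inhibition.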
ELG1 DNA repair = qHTS screen for small molecules that inhibit ELG1-dependent DNA repair in human embryonic kidney (HEK293T) cells expressing luciferase-tagged ELG1 | Potency, µM (highest dose often 46.1 µM), hits mostly inhibitors | HEK293T ELG1-luciferase reporter, luminescence, 16 h; DNA damage induced by 5-fluorouridine | AID 504467, 2011 | 330,000 compounds, 2.3% hits; further: nearly all actives have a fitted effect of over 55% in size
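HEK293T cells expressing luciferase-tagged ELG1 (2,000/well) received 5-Fluorouridine plus compound or DMSO for 16 hr at 37 °C. Luciferase was read by ONE-Glo luminescence after 30 min at room temperature.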
TDP1 inh = qHTS Assay for Inhibitors of Tyrosyl-DNA Phosphodiesterase (TDP1); recombinant TDP1, AlphaScreen DNA substrate cleavage; Potency, µM (highest dose often 130 µM), most hits filed as inhibitors; 350,000 compounds, 0.28% hits; AID 485290, 2010; further: nearly all actives have a fitted effect of over 40% in size
Target sequence (Q9NUW8 whole entry, looked up): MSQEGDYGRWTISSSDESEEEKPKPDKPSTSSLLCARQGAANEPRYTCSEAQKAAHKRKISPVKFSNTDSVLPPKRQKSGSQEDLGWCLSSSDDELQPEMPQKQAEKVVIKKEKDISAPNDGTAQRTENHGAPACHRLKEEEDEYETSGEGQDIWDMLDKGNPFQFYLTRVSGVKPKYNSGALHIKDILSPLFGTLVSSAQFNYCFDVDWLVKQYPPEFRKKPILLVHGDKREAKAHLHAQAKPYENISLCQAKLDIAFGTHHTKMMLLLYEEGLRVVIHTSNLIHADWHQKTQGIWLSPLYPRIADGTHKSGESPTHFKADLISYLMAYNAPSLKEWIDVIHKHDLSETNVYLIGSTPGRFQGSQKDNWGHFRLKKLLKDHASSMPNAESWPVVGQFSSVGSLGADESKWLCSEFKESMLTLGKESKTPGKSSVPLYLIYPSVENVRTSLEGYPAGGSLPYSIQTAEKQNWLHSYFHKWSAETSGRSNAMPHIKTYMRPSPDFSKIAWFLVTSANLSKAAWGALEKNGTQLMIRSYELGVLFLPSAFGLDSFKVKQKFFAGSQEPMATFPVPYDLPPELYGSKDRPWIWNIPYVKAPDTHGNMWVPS
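Signal: AlphaScreen proximity between streptavidin donor and anti-FITC acceptor beads on intact substrate. Reaction: Tdp1 1 nM, substrate 15 nM final, 5 min RT after 15 min compound preincubation.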
TDP1 cell noCPT = qHTS for Inhibitors of human tyrosyl-DNA phosphodiesterase 1 (TDP1): qHTS in cells in absence of CPT; DT40 Tdp1-/- hTDP1 cells, no CPT, ATP luminescence, 48 h; Potency, µM (doses to about 46.2 µM), hits mostly inhibitors; 420,000 compounds, 15% hits; further: nearly all actives have a fitted effect of over 55% in size
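Chicken DT40 Tdp1-/- cells stably complemented with human TDP1 were seeded at 400 cells/well with DMSO in place of 20 nM camptothecin. After compound pinning, cells grew at least 48 hr at 37 °C; viability read by CellTiter-Glo luminescence.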
Giardia kill = Small Molecules that selectively kill Giardia lamblia: qHTS. 340,000 compounds, 0.15% hits. activity change, % at 7.66 µM, hits read low. Giardia lamblia trophozoite viability. AID 540267, 2011; in the data active means activity change below about -80%; inconclusive means between about -30% and that limit;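 further: parasites exposed to compound for two days anaerobically before the ATP read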
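Compounds were tested on trophozoites seeded at 100 cells/well and held 48 hrs at 37 deg C anaerobically. An ATP-based luminescent kit measured the remaining live cells.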
Numbers stand for hits; 0 = inactive; ? = inconclusive; - = no result shown; ! = not active in a repeat. Sampled rows, rich in hits. Any-hit rate of the full collection: about 19%. Unless noted, the call rests on the fitted dose curve; in most records, active means well fitted curve in the direction sought with a large enough effect; inconclusive means small, poorly fitted or top-dose-only effect, or another doubt; inactive means no such curve, though single readings can be large; an effect the other way counts as inactive or inconclusive.

SMILES | TDP1 cell CPT | IL-1B inflam inh | ELG1 DNA repair | TDP1 inh | TDP1 cell noCPT | Giardia kill
COc1ccc(CN(C)C(=O)c2ccccc2Sc2ccccc2C#N)c(OC)c1 | 23µM | ? | 0 | 0 | 23µM | 0
Cc1cc(C(=O)OCC(=O)N(C)c2c(N)n(Cc3ccccc3)c(=O)[nH]c2=O)c(C)n1-c1ccccc1 | ? | -55 | 0 | 0 | 0 | 0
COc1ccccc1NC(=O)c1c(C)cc(C)nc1SCC(=O)Nc1cccc(C)c1 | ? | - | - | 0 | ? | -
CCOC(=O)C1=C(CNCc2ccccc2)NC(=O)NC1c1ccc(C)cc1 (centres undefined) | ? | - | - | 0 | ? | -
COC(=O)c1ccc(NC(=O)C(=O)NCCc2csc3nc(-c4ccccc4F)nn23)cc1 | 0 | - | - | 0 | 0 | -
O=c1oc(CCCO)cc2ccc(C#Cc3ccsc3)cc12 | ? | 0 | ? | 0 | 18µM | 0
CCOC(=O)N1CCN(c2c(NCc3ccccc3OC)c(=O)c2=O)CC1 | ? | 0 | 0 | 0 | ? | 0
COc1ccc(NC(=O)c2sc(=O)n(Cc3ccc(F)c(Cl)c3)c2C)cc1OC | 23µM | 0 | - | - | 10µM | -
Cc1ccc(C(=O)OCC(=O)NC2CCCCC2)s1 | 0 | 0 | ? | 0 | 0 | 0
CCCC(=O)Nc1ccc(NC(=O)c2ccccc2F)cn1 | 0 | -61 | ? | - | 0 | 0
NN/C(=C\[N+](=O)[O-])Nc1ccccc1 | ? | 0 | ? | 0 | 20.6µM | 0
O=C(COC(=O)c1ccc(F)cc1F)Nc1ccc2[nH]c(=O)[nH]c2c1 | 0 | ? | 0 | 0 | 0 | 0
COC(=O)c1ccc2nc(-c3ccc(F)cc3)c(Cc3ccccc3)n2c1 | 16µM | 0 | - | - | 23µM | -
COc1ccc(/C=C2\SC(=S)N(CCC(=O)NC3CCCC3)C2=O)cc1OC | ? | 0 | 0 | - | 16.4µM | 0
COc1ccc(-c2[nH]ncc2CNC(C)c2cn(C)nc2C)c(F)c1 (centres undefined) | 0 | 0 | 0 | 0 | 0 | ?
O=C(CN1C2=NCCCN2c2ccccc21)c1ccc(Cl)cc1Cl | 21µM | 0 | 0 | 0 | 15µM | 0
CCCN(CCC)CCNC(=O)CN1C(=O)COc2ccc(S(=O)(=O)N3CCOCC3)cc21 | 0 | 0 | 0 | 0 | 0 | 0
CCCCn1c(SCC(=O)Nc2cccc(OC)c2)nc2ccsc2c1=O | ? | - | - | 0 | ? | -
COCc1nnc(NC(=O)c2ccc(S(=O)(=O)N(CC(C)C)CC(C)C)cc2)o1 | ? | 0 | ? | 0 | ? | 0
O=C(NCc1cccs1)c1ccc(Cl)c(S(=O)(=O)N2CCOCC2)c1 | 0 | 0 | - | - | 0 | -
O=C(COc1ccc(S(=O)(=O)NC2CCCCC2)cc1Cl)Nc1ccc2c(c1)OCO2 | ? | -59 | ? | 0 | ? | 0
CCOc1ccc(NC(=O)c2ccc(-c3nc(COc4ccccc4)c(C)o3)cc2)cc1 | 0 | - | - | 0 | 0 | -
COc1ccc(C2CC(=O)C=C3c4ccc(OC)cc4CCC32)cc1 (centres undefined) | ? | 0 | - | - | 25.9µM | -
COc1ccc([C@H]2C[C@@H](n3cc(-c4ccc(F)cc4)nn3)[C@H](O)CN2C(=O)C2CCCCC2)cc1 | ? | 0 | - | - | 8.2µM | -
O=C(CSc1nc2c([nH]c3ccccc32)c(=O)n1-c1ccccc1)NCc1ccc(F)cc1 | ? | - | - | 0 | ? | -
SMILES | TDP1 cell CPT | IL-1B inflam inh | ELG1 DNA repair | TDP1 inh | TDP1 cell noCPT | Giardia kill
OC(COC(c1ccc(F)cc1)c1ccc(F)cc1)CN1CCc2ccccc2C1 (centres undefined) | ? | -72 | 0 | 0 | ? | 0
C[C@H](CO)N1C[C@H](C)[C@@H](CN(C)Cc2ccc(-c3ccccc3)cc2)Oc2ncc(C#C[C@@H](C)O)cc2C1=O | ? | 0 | - | - | ? | -
CC(=O)c1cccc(-c2cnc3c(NC=O)cc(-c4ccc(C(=O)N5CCOCC5)cc4)cn23)c1 | ? | 0 | - | - | ? | -
CC(C)(C)c1cc(CN2CCN(CCO)CC2)cc(C(C)(C)C)c1O | 13µM | 0 | 0 | 0 | 20.6µM | 0
COc1cc2c(cc1OC)C(c1cccs1)N(C(=O)c1ccc(S(=O)(=O)N(C)C)cc1)CC2 (centres undefined) | ? | ? | 0 | 0 | ? | 0
COc1ccc(-c2noc(N3CCC(C(=O)NCCCN4CCCC(C)C4)CC3)n2)cc1 (centres undefined) | ? | 0 | ? | - | 0 | 0
CC1C(=O)N(C)C(=O)c2nc[nH]c21 (centres undefined) | - | - | - | 0 | - | -
O=C(COc1ccc(S(=O)(=O)N2CCCC2)cc1)N1CCCCC1 | 0 | 0 | 0 | 0 | 0 | 0
CCOc1ccc(-n2c(Cc3ccccc3)nnc2SCc2nc(-c3ccccc3OC)no2)cc1 | ? | - | - | 0 | 16.4µM | -
COc1ccccc1CNS(=O)(=O)c1ccc(-c2cnc(C3CC3)o2)cc1 | 0.92µM! | 0 | ? | 0 | 0.58µM | 0
COc1cc2ccccc2cc1C(=O)NC(=S)Nc1nnn(C)n1 | 23.1µM | 0 | 0 | 0 | 16.4µM | 0
CCC(=O)Nc1ccc(N2CCN(C(=O)c3cccs3)CC2)cc1 | 0 | 0 | 0 | 0 | 0 | 0
O=C(COc1ccc2cc(Br)ccc2c1)N1CCOCC1 | 15µM | 0 | 0 | 0 | ? | 0
O=C(OCC(=O)N1CCN(C(=O)c2ccco2)CC1)c1cc(-c2cccc(Br)c2)nc2ccccc12 | ? | -67.2 | 16.4µM | 0 | 0 | 0
COc1ccccc1C(=O)NCC(=O)NCCC(c1ccccc1)c1ccccc1 | 14.6µM | 0 | 0 | 0 | 16.4µM | 0
COc1ccccc1CNc1nc(-c2ccccc2OC)nc2ccccc12 | 18µM | - | - | - | 21µM | -
O=c1c2ccccc2oc2cc(NCCCN3CCOCC3)ccc12 | ? | -51 | ? | - | ? | 0
Cc1[nH]c2ccccc2c1-c1csc(NC(=O)CSCCO)n1 | ? | ? | ? | 0 | 0 | 0
CCCN(CCC)S(=O)(=O)c1ccc(C(=O)Nc2nnc(CSC)o2)cc1 | ? | 0 | ? | 0 | ? | 0
